# The source made the active and inactive calls.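 How the source made its calls: active means normalized viability below 100% at a tested concentration; inactive means the rest.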
# Assay: ovarian cancer cell viability with rucaparib, profiling panel, oncology-focused library, rucaparib conditional (AID 1508598)
# Details: patient-derived ovarian cancer cells, CellTiter-Glo viability, 144 h; at 0.00122 µM; OCI-P5x cells; with rucaparib 20 µM; hits give low values; 100% = cells with rucaparib alone
row,SMILES,viability
1,CCOC(=O)NCCCC(=O)NCCc1ccccc1,95.3% (active)
2,C[C@@]1(c2nc3c(C(N)=O)cccc3[nH]2)CCCN1,97.2% (active)
3,Cc1ccc(NC(=O)c2ccc(CN3CCN(C)CC3)cc2)cc1Nc1nc(-c2cccnc2)cs1,109% (inactive)
4,C[C@]12CC[C@H]3c4ccc(O)cc4CC[C@H]3[C@@H]1CCC2=O,101% (inactive)
5,O=C(NCC1(c2nc(-c3ccccc3)cs2)CCOCC1)c1cccc(-c2noc(C(F)(F)F)n2)c1,104% (inactive)

# Same assay, conditions: patient-derived ovarian cancer cells, CellTiter-Glo viability, 144 h; at 0.00122 µM; OCI-P5x cells; without rucaparib; hits give low values
row,SMILES,viability
1,CCOC(=O)NCCCC(=O)NCCc1ccccc1,93.4% (active)
2,C[C@@]1(c2nc3c(C(N)=O)cccc3[nH]2)CCCN1,101% (inactive)
3,Cc1ccc(NC(=O)c2ccc(CN3CCN(C)CC3)cc2)cc1Nc1nc(-c2cccnc2)cs1,96.2% (active)
4,C[C@]12CC[C@H]3c4ccc(O)cc4CC[C@H]3[C@@H]1CCC2=O,106% (inactive)
5,O=C(NCC1(c2nc(-c3ccccc3)cs2)CCOCC1)c1cccc(-c2noc(C(F)(F)F)n2)c1,101% (inactive)

# Same assay, conditions: patient-derived ovarian cancer cells, CellTiter-Glo viability, 144 h; at 0.00488 µM; OCI-C5x cells; with rucaparib 10 µM; hits give low values; 100% = cells with rucaparib alone
row,SMILES,viability
1,CCOC(=O)NCCCC(=O)NCCc1ccccc1,111% (inactive)
2,C[C@@]1(c2nc3c(C(N)=O)cccc3[nH]2)CCCN1,122% (inactive)
3,Cc1ccc(NC(=O)c2ccc(CN3CCN(C)CC3)cc2)cc1Nc1nc(-c2cccnc2)cs1,112% (inactive)
4,C[C@]12CC[C@H]3c4ccc(O)cc4CC[C@H]3[C@@H]1CCC2=O,115% (inactive)
5,O=C(NCC1(c2nc(-c3ccccc3)cs2)CCOCC1)c1cccc(-c2noc(C(F)(F)F)n2)c1,127% (inactive)

# Same assay, conditions: patient-derived ovarian cancer cells, CellTiter-Glo viability, 144 h; at 0.00488 µM; OCI-C5x cells; without rucaparib; hits give low values
row,SMILES,viability
1,CCOC(=O)NCCCC(=O)NCCc1ccccc1,110% (inactive)
2,C[C@@]1(c2nc3c(C(N)=O)cccc3[nH]2)CCCN1,109% (inactive)
3,Cc1ccc(NC(=O)c2ccc(CN3CCN(C)CC3)cc2)cc1Nc1nc(-c2cccnc2)cs1,129% (inactive)
4,C[C@]12CC[C@H]3c4ccc(O)cc4CC[C@H]3[C@@H]1CCC2=O,120% (inactive)
5,O=C(NCC1(c2nc(-c3ccccc3)cs2)CCOCC1)c1cccc(-c2noc(C(F)(F)F)n2)c1,117% (inactive)

# Same assay, conditions: patient-derived ovarian cancer cells, CellTiter-Glo viability, 144 h; at 0.00488 µM; OCI-P5x cells; with rucaparib 20 µM; hits give low values; 100% = cells with rucaparib alone
row,SMILES,viability
1,CCOC(=O)NCCCC(=O)NCCc1ccccc1,92.7% (active)
2,C[C@@]1(c2nc3c(C(N)=O)cccc3[nH]2)CCCN1,106% (inactive)
3,Cc1ccc(NC(=O)c2ccc(CN3CCN(C)CC3)cc2)cc1Nc1nc(-c2cccnc2)cs1,102% (inactive)
4,C[C@]12CC[C@H]3c4ccc(O)cc4CC[C@H]3[C@@H]1CCC2=O,99.5% (active)
5,O=C(NCC1(c2nc(-c3ccccc3)cs2)CCOCC1)c1cccc(-c2noc(C(F)(F)F)n2)c1,95.9% (active)

# Same assay, conditions: patient-derived ovarian cancer cells, CellTiter-Glo viability, 144 h; at 0.00488 µM; OCI-P5x cells; without rucaparib; hits give low values
row,SMILES,viability
1,CCOC(=O)NCCCC(=O)NCCc1ccccc1,96.6% (active)
2,C[C@@]1(c2nc3c(C(N)=O)cccc3[nH]2)CCCN1,102% (inactive)
3,Cc1ccc(NC(=O)c2ccc(CN3CCN(C)CC3)cc2)cc1Nc1nc(-c2cccnc2)cs1,92.7% (active)
4,C[C@]12CC[C@H]3c4ccc(O)cc4CC[C@H]3[C@@H]1CCC2=O,100% (inactive)
5,O=C(NCC1(c2nc(-c3ccccc3)cs2)CCOCC1)c1cccc(-c2noc(C(F)(F)F)n2)c1,97.2% (active)

# Same assay, conditions: patient-derived ovarian cancer cells, CellTiter-Glo viability, 144 h; at 0.0195 µM; OCI-C5x cells; with rucaparib 10 µM; hits give low values; 100% = cells with rucaparib alone
row,SMILES,viability
1,CCOC(=O)NCCCC(=O)NCCc1ccccc1,116% (inactive)
2,C[C@@]1(c2nc3c(C(N)=O)cccc3[nH]2)CCCN1,121% (inactive)
3,Cc1ccc(NC(=O)c2ccc(CN3CCN(C)CC3)cc2)cc1Nc1nc(-c2cccnc2)cs1,109% (inactive)
4,C[C@]12CC[C@H]3c4ccc(O)cc4CC[C@H]3[C@@H]1CCC2=O,114% (inactive)
5,O=C(NCC1(c2nc(-c3ccccc3)cs2)CCOCC1)c1cccc(-c2noc(C(F)(F)F)n2)c1,120% (inactive)

# Same assay, conditions: patient-derived ovarian cancer cells, CellTiter-Glo viability, 144 h; at 0.0195 µM; OCI-C5x cells; without rucaparib; hits give low values
row,SMILES,viability
1,CCOC(=O)NCCCC(=O)NCCc1ccccc1,115% (inactive)
2,C[C@@]1(c2nc3c(C(N)=O)cccc3[nH]2)CCCN1,106% (inactive)
3,Cc1ccc(NC(=O)c2ccc(CN3CCN(C)CC3)cc2)cc1Nc1nc(-c2cccnc2)cs1,124% (inactive)
4,C[C@]12CC[C@H]3c4ccc(O)cc4CC[C@H]3[C@@H]1CCC2=O,108% (inactive)
5,O=C(NCC1(c2nc(-c3ccccc3)cs2)CCOCC1)c1cccc(-c2noc(C(F)(F)F)n2)c1,104% (inactive)

# Same assay, conditions: patient-derived ovarian cancer cells, CellTiter-Glo viability, 144 h; at 0.0195 µM; OCI-P5x cells; with rucaparib 20 µM; hits give low values; 100% = cells with rucaparib alone
row,SMILES,viability
1,CCOC(=O)NCCCC(=O)NCCc1ccccc1,93.3% (active)
2,C[C@@]1(c2nc3c(C(N)=O)cccc3[nH]2)CCCN1,98.2% (active)
3,Cc1ccc(NC(=O)c2ccc(CN3CCN(C)CC3)cc2)cc1Nc1nc(-c2cccnc2)cs1,99.3% (active)
4,C[C@]12CC[C@H]3c4ccc(O)cc4CC[C@H]3[C@@H]1CCC2=O,96.5% (active)
5,O=C(NCC1(c2nc(-c3ccccc3)cs2)CCOCC1)c1cccc(-c2noc(C(F)(F)F)n2)c1,95.5% (active)

# From PubChem BioAssay
